Assay outcomes as filed in PubChem BioAssay.
Pf apPOL block = Pf-apPOL inhibitors, biochemical, fluorescence | Recombinant Pf-apPOL, molecular beacon fluorescence, 1.5 h | inhibition, % at 10 µM | actives 0.25% (n = 210,000) | AID 1794808, 2022
mHTT CaM bind = mutant huntingtin-calmodulin interaction inhibitors – biochemical, AlphaScreen, primary screen | AlphaScreen His-mHTT/GST-CaM binding, luminescence | inhibition, % at 15 µM | actives 3.6% (n = 190,000);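 note: 0% = both proteins with DMSO and 100% = one protein alone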
Target sequence (P42858 whole entry, looked up, stated change not applied): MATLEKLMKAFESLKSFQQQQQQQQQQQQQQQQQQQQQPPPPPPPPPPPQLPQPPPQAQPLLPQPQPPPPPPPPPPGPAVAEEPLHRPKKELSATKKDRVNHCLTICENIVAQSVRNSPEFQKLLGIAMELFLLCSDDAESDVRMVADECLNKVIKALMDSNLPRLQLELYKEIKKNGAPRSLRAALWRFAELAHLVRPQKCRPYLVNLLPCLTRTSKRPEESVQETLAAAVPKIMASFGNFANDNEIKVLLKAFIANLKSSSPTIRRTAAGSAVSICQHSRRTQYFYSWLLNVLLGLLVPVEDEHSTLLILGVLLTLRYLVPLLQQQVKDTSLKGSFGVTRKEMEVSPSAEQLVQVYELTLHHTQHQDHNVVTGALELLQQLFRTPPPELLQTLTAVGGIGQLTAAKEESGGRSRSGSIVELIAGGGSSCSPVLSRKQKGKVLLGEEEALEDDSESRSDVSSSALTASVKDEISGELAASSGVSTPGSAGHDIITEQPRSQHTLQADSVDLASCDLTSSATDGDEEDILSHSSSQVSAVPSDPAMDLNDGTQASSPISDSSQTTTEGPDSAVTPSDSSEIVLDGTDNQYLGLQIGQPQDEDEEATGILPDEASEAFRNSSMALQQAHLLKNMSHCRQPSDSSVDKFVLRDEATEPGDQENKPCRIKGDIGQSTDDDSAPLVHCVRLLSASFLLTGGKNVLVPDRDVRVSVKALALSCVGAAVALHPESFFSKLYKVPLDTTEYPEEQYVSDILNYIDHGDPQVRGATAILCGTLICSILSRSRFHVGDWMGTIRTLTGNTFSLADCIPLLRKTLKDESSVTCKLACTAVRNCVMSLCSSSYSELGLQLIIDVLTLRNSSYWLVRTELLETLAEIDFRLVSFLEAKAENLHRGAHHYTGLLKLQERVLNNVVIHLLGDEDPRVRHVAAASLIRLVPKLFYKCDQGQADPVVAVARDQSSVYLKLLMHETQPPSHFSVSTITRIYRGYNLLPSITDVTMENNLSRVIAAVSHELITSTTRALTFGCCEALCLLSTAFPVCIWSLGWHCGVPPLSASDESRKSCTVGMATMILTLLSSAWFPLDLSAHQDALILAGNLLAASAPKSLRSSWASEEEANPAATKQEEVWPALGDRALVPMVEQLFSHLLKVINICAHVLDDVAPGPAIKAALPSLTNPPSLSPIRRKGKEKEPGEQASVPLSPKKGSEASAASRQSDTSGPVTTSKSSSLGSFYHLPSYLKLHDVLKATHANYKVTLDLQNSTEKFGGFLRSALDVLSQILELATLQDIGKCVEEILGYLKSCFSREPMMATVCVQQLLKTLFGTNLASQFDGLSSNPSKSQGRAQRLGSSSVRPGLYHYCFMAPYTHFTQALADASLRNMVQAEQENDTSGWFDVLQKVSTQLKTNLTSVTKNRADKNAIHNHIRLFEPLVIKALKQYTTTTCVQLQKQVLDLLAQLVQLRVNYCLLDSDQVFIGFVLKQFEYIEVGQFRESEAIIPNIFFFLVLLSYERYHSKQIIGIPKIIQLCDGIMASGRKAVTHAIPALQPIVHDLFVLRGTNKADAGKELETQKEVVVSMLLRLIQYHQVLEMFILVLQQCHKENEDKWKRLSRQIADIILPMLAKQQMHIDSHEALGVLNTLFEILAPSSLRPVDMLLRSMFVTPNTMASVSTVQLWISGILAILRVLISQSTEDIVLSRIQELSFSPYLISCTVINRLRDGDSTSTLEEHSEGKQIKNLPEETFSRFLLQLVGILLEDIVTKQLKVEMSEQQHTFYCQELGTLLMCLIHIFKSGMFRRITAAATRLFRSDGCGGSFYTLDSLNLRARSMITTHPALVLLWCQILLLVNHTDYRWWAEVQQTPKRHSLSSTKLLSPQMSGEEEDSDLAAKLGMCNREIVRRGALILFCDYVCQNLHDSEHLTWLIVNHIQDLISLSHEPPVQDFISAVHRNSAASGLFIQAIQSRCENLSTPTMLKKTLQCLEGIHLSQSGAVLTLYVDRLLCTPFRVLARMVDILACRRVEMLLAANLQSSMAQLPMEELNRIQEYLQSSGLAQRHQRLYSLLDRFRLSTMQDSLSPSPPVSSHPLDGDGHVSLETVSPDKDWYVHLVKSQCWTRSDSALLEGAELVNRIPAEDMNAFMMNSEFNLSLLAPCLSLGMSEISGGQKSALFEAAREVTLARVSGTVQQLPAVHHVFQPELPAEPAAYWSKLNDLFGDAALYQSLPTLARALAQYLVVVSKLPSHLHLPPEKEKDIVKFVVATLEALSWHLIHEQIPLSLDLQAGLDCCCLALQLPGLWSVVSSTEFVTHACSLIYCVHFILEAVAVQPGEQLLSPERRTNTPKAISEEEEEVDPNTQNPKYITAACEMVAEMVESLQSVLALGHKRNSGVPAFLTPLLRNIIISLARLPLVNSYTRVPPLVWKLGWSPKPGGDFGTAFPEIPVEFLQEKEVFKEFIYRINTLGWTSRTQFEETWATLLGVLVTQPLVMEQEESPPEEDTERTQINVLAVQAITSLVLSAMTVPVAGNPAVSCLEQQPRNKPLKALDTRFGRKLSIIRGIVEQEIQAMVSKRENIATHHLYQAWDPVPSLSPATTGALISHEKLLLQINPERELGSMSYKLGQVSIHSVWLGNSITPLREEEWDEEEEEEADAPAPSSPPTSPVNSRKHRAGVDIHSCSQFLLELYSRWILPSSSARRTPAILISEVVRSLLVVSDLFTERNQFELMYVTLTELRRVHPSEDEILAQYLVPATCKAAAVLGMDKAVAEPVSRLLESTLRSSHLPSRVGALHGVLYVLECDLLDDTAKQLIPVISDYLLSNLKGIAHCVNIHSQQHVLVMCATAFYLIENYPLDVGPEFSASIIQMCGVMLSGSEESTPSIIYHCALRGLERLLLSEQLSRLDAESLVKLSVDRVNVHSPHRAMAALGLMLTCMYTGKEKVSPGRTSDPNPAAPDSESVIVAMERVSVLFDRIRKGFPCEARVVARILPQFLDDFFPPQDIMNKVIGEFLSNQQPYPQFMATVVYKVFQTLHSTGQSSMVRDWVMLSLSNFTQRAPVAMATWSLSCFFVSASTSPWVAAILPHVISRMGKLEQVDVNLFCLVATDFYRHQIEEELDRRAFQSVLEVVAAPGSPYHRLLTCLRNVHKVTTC
* hit, by the source's call; . = no result shown. Rows were chosen to be rich in hits. Some 3.5% of all compounds tested hit in one or more screens of this group. Cut-off read from the data, not from the text of the source: active = inhibition above about 50%; inactive = the rest.

SMILES	Pf apPOL block	mHTT CaM bind
O=C(c1nc2ccccn2c1-c1ccsc1)N1CCCC1	-3	-8
O=C(CCCn1cnc([N+](=O)[O-])n1)Nc1ccccc1C(F)(F)F	-10	-6
CC(C)NC(=O)c1ncn(-c2ccccc2)n1	0	2
Cc1nc(C2CCCN(Cc3ccc(Br)o3)C2)n[nH]1 (centres undefined)	-10	50*
CN(Cc1ccccc1)C(=O)c1noc2c1CCCCC2	-1	-22
C=CCc1cccc(C=NNC(N)=S)c1O	56*	94*
O=C(CN1CCN(C2c3ccccc3-c3ccccc32)CC1)Nc1ccc(F)c(F)c1	-4	74*
COC(=O)c1ccccc1NC(=O)C=NO	-5	.
CCOc1ccccc1NC(=O)N1CC(CC)Oc2ccc(C)cc21 (centres undefined)	3	-15
COc1ccc(-c2csc(Nc3ccc(N)cc3)n2)cc1	-2	88*
O=C(Cc1nc(-c2ccccn2)n[nH]1)Nc1ccc(F)c(F)c1	-14	86*
CCC(CC)N1CCN(C(=O)c2ccc3[nH]c4c(c3c2)CN(C(C)=O)CC4)CC1	-5	38
Cc1nc(C(C)C)c(Cc2ccc(F)cc2)c(N2CCN(C(=O)C3CCC3)CC2)n1	-4	19
S=C1NC(C23CC4CC(CC(C4)C2)C3)=CC(c2ccc(Br)cc2)N1 (centres undefined)	.	26
Cc1cc(C2C(C#N)=C(N)N(c3cccc(C(F)(F)F)c3)C3=C2C(=O)CCC3)c(C)s1 (centres undefined)	-2	61*
CC(C)(Oc1ccc(Cl)cc1)C(=O)N1CCN(c2cccc(Cl)c2)CC1	-6	20
Cn1c(C(=O)NCCN2CCCCC2)cc2c1CCN(Cc1cccc(F)c1)C2	4	49
CCN(CC)C(=O)CSc1nc2n[nH]c(C)c2c(=N)n1-c1ccc(Oc2ccccc2)cc1	-3	13
CCOC1=CC(=Cc2c(N)n3nc(COc4ccccc4)sc3nc2=O)C=CC1=O	0	31
Cc1c(Cl)c(C(F)(F)F)nn1CC(=O)Nc1ccc(Cl)c(Cl)c1	-1	100*
O=C1OC(c2ccc(Cl)cc2)=N/C1=C\c1ccco1	-5	-4
Cn1cccc1C(=O)N1CCC(CCOc2ccccc2)CC1	-7	58*
COCCN1CCC(N2CCCN(C(=O)c3ccc4c(c3)OCO4)CC2)C1=O (centres undefined)	3	3
CCn1cc2c3c(cccc31)CN(C(=O)NC(C)C)CC2	-6	-5
COc1ccc(C2Oc3c(ccc4cc(OC)c(OC)cc34)-c3cc(OC)c(OC)cc32)cc1 (centres undefined)	.	11
SMILES	Pf apPOL block	mHTT CaM bind
COc1ccc(C(=O)N2CC3CC(NC(=O)c4cccnc4)C2C3)c(OC)c1 (centres undefined)	-2	2
CC(=O)Nc1ccc(C(=O)NCc2cccc(F)c2)c(N2CCCCC2)c1	1	65*
O=C(O)c1ccc2nc(-c3cccc(-c4nc5ccc(C(=O)O)cc5[nH]4)c3)[nH]c2c1	20	.
Cc1ccccc1-n1[nH]c(C)c(C=Nc2ccccc2O)c1=O	-8	28
CC(C)n1c(=O)c(Nc2ccc(Cl)cc2)nc2ccncc21	-4	-11
C=CCc1ccccc1OCC(O)CN1CCN(c2ccccc2F)CC1 (centres undefined)	-2	-11
CC(C)N1C(=O)C(C)(C(=O)NCc2ccccc2)Oc2cccnc21 (centres undefined)	-3	-5
CCOC(=O)c1cccc(NC(=O)N2CCC3(CC2)Nc2ccccc2-n2cccc23)c1	-5	66*
COc1cccc(CNC(=O)Cn2c(C)nc3c(c2=O)CCN(Cc2ccccc2)C3)c1	-8	-5
O=C(O)c1cccc2c1NC(c1ccccc1Br)C1CC=CC21 (centres undefined)	5	48
NC(=S)NN=Cc1ccc([N+](=O)[O-])s1	0	.
CCN(CC)CCCNC(=O)CC(C(=O)N1CCc2ccccc21)n1ccnc1 (centres undefined)	-5	-2
CC1C(=O)N(Cc2cn(CCC3OCCCO3)nn2)CCS(=O)(=O)N1Cc1ccc(-c2ccc(F)nc2)cc1 (centres undefined)	-14	15
CCOc1cc(/C=C2\C(=O)NN(c3ccc(C)c(C)c3)C2=O)cc(Cl)c1OCC	-2	63*
COc1ccccc1-c1noc(C2CCCN2C(=O)c2ccsc2)n1 (centres undefined)	0	11
O=C(OCc1cc(-c2cccs2)on1)c1nc2ccccc2s1	2	0
Cc1ccnc(N2CCCC(C(=O)N3CCN(C)CC3)C2)n1 (centres undefined)	-3	-8
Cc1ccccc1NS(=O)(=O)c1ccc(-c2ccccc2)cc1	-14	80*
CN(C)c1ccc(Nc2cccc3nccnc23)cc1	-8	61*
O=C1CN(C(=O)CCC2CCCC2)C(c2ccc(F)cc2)c2cc(Br)ccc2N1 (centres undefined)	-3	77*
O=C(Nc1cccc(Cl)c1)N1CCc2nc[nH]c2C1	-5	2
COc1ccc(Br)cc1/C=c1\sc2nc(=O)c(C)nn2c1=O	-6	5
O=C1C(=O)N(Cc2ccc(Cl)c(Cl)c2)c2ccccc21	-3	93*
COc1cc(/C=C(\C#N)c2nc3ccccc3[nH]2)cc2c1OCO2	-4	69*
COc1cccc(C2C3=C(Nc4ncnn42)c2ccccc2OC3c2ccccc2F)c1 (centres undefined)	7	5
SMILES	Pf apPOL block	mHTT CaM bind
CC(O)CN1C(=O)c2cccc3cccc(c23)C1=O (centres undefined)	-7	.
O=C(NC1CCCC1)C1CC(=O)N(CCc2c[nH]c3ccc(Cl)cc23)C1 (centres undefined)	1	65*
CC(CCc1ccc(O)cc1)Nc1ccc2[nH]ncc2c1 (centres undefined)	1	40
CC(=O)c1c(C(C)=O)c(C)n(-c2cc(C)c(C)cc2N)c1C	-12	22
COCCN1CC(C(=O)NCc2ccc(C)cc2)CC1=O (centres undefined)	-1	-6
CCOC(=O)C1CCN(C(=O)c2cn(C)c3ncccc23)CC1	-2	-8
COc1ccc(Cl)cc1NC(=O)N1CC(c2nc(-c3cnccn3)no2)C1	-4	-12
CCOC(=O)c1ccc(OC(=O)c2ccc(Cl)cc2[N+](=O)[O-])cc1	-10	.
Cc1cccc(C)c1OCC1C[N+]23CCO[B-]2(OCC3)O1 (centres undefined)	-4	2
CCOc1ccccc1CN1CCCC(C(=O)N2CCCCC2)C1 (centres undefined)	0	-6
Cc1ccc(NC(=O)C2CCN(c3nccc4sc(C)cc34)CC2)cc1	1	7
O=C1CSC(c2ccc([N+](=O)[O-])cc2)N1c1ccc(Oc2ccccc2)cc1 (centres undefined)	-2	75*
COc1ccccc1NC(=O)CN(c1ccc(C)cc1C)S(C)(=O)=O	-3	0
O=S(=O)(c1ccc(F)cc1)N1CCCc2ccccc21	4	-38
Cc1nc2ccccc2nc(C)c1=NOCc1ccccc1F	4	-12
